Wnt act: activates Wnt/beta-catenin signaling in a reporter cell assay. activation, % at 9.35 µM. hit rate 1.2% among 300,000. activator, plate reader; in the data active means activation above about 30%, passing the limit was not always enough; inconclusive means no clear call, values can overlap the other calls;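 further: 0% = neutral control wells and 100% = positive control wells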
MITF act: increases MITF-driven TRPM1 promoter luciferase signal | SK-MEL-5 TRPM1-promoter luciferase, 24 h; % of positive control, neutral wells = 0 | activation, % at 12.5 µM | hit rate 0.75% among 300,000;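 active means mean activation of at least 80% with every replicate also reaching 80%; inconclusive means mean reaches 80% but some replicate falls short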;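 further: 0% = neutral control wells and 100% = parthenolide positive control wells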
Env fusion inh: blocks HIV Env-driven cell-cell fusion. HeLa-JRFL Env/CEM21 cell fusion, luciferase. inhibition, % at 12.3 µM. hit rate 1.1% among 360,000. AID 651610;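 active means mean replicate inhibition score of at least 50 and every replicate individually at or above 50; inconclusive means only one of the two criteria met; inactive means mean below 50 and not all replicates reaching 50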;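 further: 0% = plate neutral controls and 100% = maraviroc near 300 nM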
esBAF inh: SWI/SNF esBAF complex inhibition; hit rate 2% among 350,000; reporter increase, % at 12.5 µM; mouse ES cells, Bmi1-luciferase knock-in reporter, 24 h; 100% = twice the neutral-well signal; AID 602393; in the data active means activation above about 40%; inconclusive means no clear call, values can overlap the other calls;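 further: 0% = median of the plate's neutral control wells and 100% = double that signal; a rise in the Bmi1 reporter signal indicates esBAF inhibition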
miR122 inh: miR-122 inhibition in Huh7 cells; activation (reporter increase), % at 12.5 µM; hit rate 0.3% among 340,000; Huh7 miR-122 Renilla luciferase sensor, 48 h; neutral wells = 0, positive control = 100; AID 602342;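 active means mean replicate activation score at least 90 and every replicate individually at or above 90; inconclusive means only one of the two criteria met; inactive means neither criterion met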;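 further: higher luciferase means less miR-122 activity so hits act as miR-122 inhibitors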
* = called active by the depositor; ? = inconclusive; · = no result given; [ ] = another dose, or the depositor's remark. Shown are actives, neighbours in structure and some others; about 3.4% of the full set was active somewhere.

SMILES	Wnt act	MITF act	Env fusion inh	esBAF inh	miR122 inh
COc1ccc(Nc2oc(COc3ccc(C)cc3)nc2C#N)cc1	·	·	?	-18.6	0.1
Cc1ccc(S(=O)(=O)Nc2ccc3c(c2)C(=O)N([C@H](C)CO)C[C@@H](C)[C@H](CN(C)C(=O)NC2CCCCC2)OCCCC[C@@H](C)O3)cc1	·	·	-42.3[16.7 µM]	3.1	-12.5[16.7 µM]
O=C(Nc1ccccc1)Nc1ccc(Nc2ccccc2)cc1	1.2	·	-12.4	·	0.0
Cc1ccc(CNc2ccc(N3CCOCC3)cc2)cc1	0.1	11.4	-18.2	64.3*	-2.5
O=S(=O)(N1CCCCC1)N1CCN(CC(O)COc2ccc3cc(Br)ccc3c2)CC1 (configuration not stated)	·	-16.2	63.0*	6.6	-22.2
CO[C@@H]1CN(C)C(=O)c2cc(NS(=O)(=O)c3cccc(Cl)c3)ccc2OC[C@H](C)NC[C@H]1C	·	·	-5.0[16.7 µM]	2.8	-5.6[16.7 µM]
CN(C)c1ccc2c(c1)[C@@H]1C[C@@H](CC(=O)NCc3ccc4c(c3)OCO4)O[C@@H](CO)[C@@H]1O2	·	·	12.2[16.7 µM]	1.9	-5.2[16.7 µM]
Cc1ccccc1-c1cnc2c(c1)C(=O)N([C@H](C)CO)C[C@@H](C)[C@H](CN(C)Cc1ccccc1F)O2	·	·	38.7[16.7 µM]	-16.4	121.2*[16.7 µM]
C[C@H](CO)N1C[C@H](C)[C@@H](CN(C)CC2CC2)Oc2c(NS(=O)(=O)c3cccs3)cccc2C1=O	·	·	-11.4[16.7 µM]	-3.4	30.7[16.7 µM]
COc1ccc(/C=N\NC(=O)c2ccccc2OC)cc1COc1ccccc1C	0.8	14.0	15.7	2.4	·
N#Cc1ccc(-c2ccc3c(c2)[C@@H]2[C@@H](CCN2S(=O)(=O)c2cccc(F)c2)[C@@H](CO)N3)cc1	·	·	·	-0.6	-2.5[16.7 µM]
Cc1nn(C)cc1NC(=O)C[C@@H]1CC[C@@H]2[C@H](COc3ccc(NC(=O)NC(C)C)cc3C(=O)N2C)O1	·	·	10.6[16.7 µM]	-5.8	16.7[16.7 µM]
O=c1[nH]c2ccccc2nc1/C=C/c1ccc(F)cc1	-0.8	47.1	-92.8	55.7*	-3.2
COc1ccc(OCc2cc(C(=O)NCC3CCCCO3)no2)c(Cl)c1 (configuration not stated)	14.7	51.3	-21.8	36.7	-1.3
O=c1[nH][nH]cc1C=Nc1ccccc1O	·	·	71.5*	-13.5	-24.1
N#Cc1cc2ccccc2nc1N	-0.2	-10.4	-5.1	·	·
O=C(C[C@H]1CC[C@@H](NC(=O)Nc2cc(F)ccc2F)[C@H](CO)O1)NCc1ccncn1	·	·	-9.4[16.7 µM]	0.7	·
Cc1ccc2nc(NC(=O)COC(=O)c3ccncc3)sc2c1	25.7	72.4	-14.8	·	·
COc1ccc(Nc2nc(N3CCCC3)nc(N3CCOCC3)n2)cc1	1.8	31.9	19.2	6.7	·
c1ccc(OCCSc2nc3ccccc3[nH]2)cc1	·	87.6*	·	·	-0.1
O=C(Nc1ccccc1)OCCOc1ccccc1	·	52.3	-117.3	52.1*	-1.3
Cc1cc(-c2ccccc2)n(-c2ccccc2)n1	10.4	·	-54.9	51.3*	-6.8
CO[C@H]1CN(C)C(=O)c2cc(NC(=O)Nc3cc(Cl)cc(Cl)c3)ccc2OC[C@@H](C)NC[C@H]1C	·	·	·	-6.7	-6.8[16.7 µM]
Cc1cccnc1Nc1nc(-c2ccc(O)cc2)cs1	·	101.2*	·	57.7*	-6.4
Cc1nc(SCc2nc3cc(Cl)c(F)cc3[nH]2)c2oc3ccccc3c2n1	2.2	-13.0	65.6*	7.9	4.0
SMILES	Wnt act	MITF act	Env fusion inh	esBAF inh	miR122 inh
Cc1ccc(OCCn2c(=O)sc3ccccc32)cc1	22.9	91.5*	·	75.6*	-4.4
O=C(Nc1ccc(S(=O)(=O)N2CCCC2)cc1)c1cncc(Br)c1	-3.2	14.9	4.1	-5.2	·
C=CCNc1nc(C(=O)OCC(=O)c2ccccc2)cs1	19.1	69.4	-16.0	54.9*	0.6
O=C(C[C@H]1C[C@@H]2c3cc(NC(=O)C4CCC4)ccc3O[C@@H]2[C@@H](CO)O1)NCC1CC1	·	·	-0.7[16.7 µM]	-6.0	6.0[16.7 µM]
O=C(Nc1ccccc1)OCCOc1ccccc1Br	21.6	·	-23.6	45.3*	0.5
CCc1ccc([C@H]2[C@@H]3C(=O)C[C@@H]4C(=O)N(Cc5ccccc5)C(=O)[C@@H]4[C@@H]3CN2S(=O)(=O)c2ccc(C)cc2)cc1	-2.4	·	71.4*	7.3	-0.3
C[C@H](CO)N1C[C@H](C)[C@@H](CN(C)S(=O)(=O)c2cn(C)cn2)Oc2ccc(NC(=O)CCN3CCOCC3)cc2C1=O	·	·	·	1.2	-2.1[16.7 µM]
Cc1c(C(=O)Nc2ccccc2)sc2nc(-c3ccccc3)cn12	58.3*	26.5	-67.1	?	-0.2
Cc1nn(C)cc1/C=C/C(=O)c1cccs1	89.7*	·	-30.3	65.3*	-7.4
CC1CC(=O)NN=C1c1ccc(N(C)C)c([N+](=O)[O-])c1 (configuration not stated)	·	-9.2	73.0*	4.9	-7.7
COc1ccccc1OCCCOc1ccc([N+](=O)[O-])cc1Cl	-2.1	·	·	55.9*	2.6
CN[C@H]1CCc2cc(OC)c(OC)c(OC)c2-c2ccc(N(C)CC(OC)OC)c(=O)cc21	-6.4	-29.3	-118.1	-46.3	130.2*
COc1cccc(/C(C)=N/N=C(\C)c2cccc(OC)c2)c1	10.7	·	-66.5	70.5*	·
C/C=C/c1ccc2c(c1)O[C@H](CN(C)Cc1ccc(C(=O)O)cc1)[C@H](C)CN([C@@H](C)CO)S2(=O)=O	·	·	-2.0[16.7 µM]	-3.5	15.1[16.7 µM]
CO[C@@H]1CN(C)C(=O)c2cc(NC(C)=O)ccc2OC[C@H](C)N(C(=O)c2ccccn2)C[C@H]1C	·	·	-24.8[16.7 µM]	-1.4	6.8[16.7 µM]
CC(C)CC#Cc1ccc2c(c1)O[C@@H](CN(C)Cc1cccc(F)c1)[C@H](C)CN([C@@H](C)CO)S2(=O)=O	·	·	-15.9[16.7 µM]	0.9	9.8[16.7 µM]
CC(C)NC(=O)Nc1ccc2c(c1)C(=O)N([C@H](C)CO)C[C@H](C)[C@@H](CN(C)C(=O)c1ccccc1)OCCCC[C@@H](C)O2	·	·	23.6[16.7 µM]	-5.0	-3.2[16.7 µM]
CCC(C)(C)c1ccc(OCCCC[n+]2ccc(C)cc2)c(C(C)(C)CC)c1	-27.1	·	126.9*	·	·
Cc1nnc(Oc2ccccc2)c2ccccc12	3.7	36.2	·	18.1	-7.8
C[C@@H]1CN([C@@H](C)CO)C(=O)c2cc(NS(=O)(=O)c3ccccc3)ccc2O[C@H]1CN(C)C	·	·	0.0[16.7 µM]	-3.6	2.9[16.7 µM]
O=c1[nH]c(Cc2ccc(F)cc2)nc2scc(-c3ccc(F)cc3)c12	2.7	6.8	12.5	47.0*	-7.4
C[C@@H]1CN([C@@H](C)CO)C(=O)c2cc(C3=CCCCC3)cnc2O[C@@H]1CN(C)C(=O)c1ccc2c(c1)OCO2	·	·	6.9[16.7 µM]	3.8	8.5[16.7 µM]
Cc1ccc(NC(=O)C2CCN(S(=O)(=O)c3ccc4ccccc4c3)CC2)nc1	-4.0	68.1	-30.8	57.7*	-1.5
CCc1cccc2c(C(=O)COC(=O)c3ccc(O)cc3)c[nH]c12	2.7	10.6	-28.8	48.9*	5.2
Cc1onc(C(=O)Nc2sc3c(c2C#N)CCCC3)c1[N+](=O)[O-]	34.9*	0.6	-3.8	·	·
CO[C@H]1CN(C)C(=O)c2cc(NC(C)=O)ccc2OC[C@@H](C)N(C(=O)C2CC2)C[C@@H]1C	·	·	-6.2[16.7 µM]	-2.8	10.0[16.7 µM]
Cc1ccc(C(=O)Nc2ccc3c(c2)OCCO3)cc1	1.1	·	-141.1	-61.4	·

Source: PubChem BioAssay (Broad Institute)
